In the supplement of paper PMC8728848:
Only a selection was taken, and the strongest signals are over-represented in it overall.

Legend:
Experiment in all cases: glycan array binding signal (z-score within array); higher = stronger binding
Conditions in all cases: glycan notation: IUPAC condensed, linker removed
Gal6S(b1-4)Glc6S = molecular target: Gal6S(b1-4)Glc6S
Procedure, shortened: (§1)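 Negative Z-scores can be read as non-binding. The Z-score is calculated within each array and then averaged across arrays of one protein sequence at different concentrations or buffers and across linkers. Arrays, 3228 in all, were curated from the Consortium for Functional Glycomics database and kept only where the protein sequence was available.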

Gal6S(b1-4)GlcNAc = molecular target: Gal6S(b1-4)GlcNAc
Procedure, shortened: as §1

GalNAc(a1-3)Gal = molecular target: GalNAc(a1-3)Gal
Procedure, shortened: as §1

GalNAc(a1-3)GalNAc = molecular target: GalNAc(a1-3)GalNAc
Procedure, shortened: as §1

GalNAc(b1-3)GalNAc = molecular target: GalNAc(b1-3)GalNAc
Procedure, shortened: as §1

GalNAc(b1-4)Gal(b1-4)Glc = molecular target: GalNAc(b1-4)Gal(b1-4)Glc
Procedure, shortened: as §1

Glc(b1-4)Glc = molecular target: Glc(b1-4)Glc
Procedure, shortened: as §1

[1] = molecular target: GlcNAc(a1-4)Gal(b1-4)GlcNAc
Procedure, shortened: as §1

[2] = molecular target: GlcNAc(a1-4)Gal(b1-4)GlcNAc(b1-3)Gal(b1-4)GlcNAc(b1-3)Gal(b1-4)GlcNAc
Procedure, shortened: as §1

[3] = molecular target: GlcNAc(a1-4)Gal(b1-4)GlcNAc(b1-3)Gal(b1-4)[Fuc(a1-3)]GlcNAc(b1-3)Gal(b1-4)[Fuc(a1-3)]GlcNAc
Procedure, shortened: as §1

[4] = molecular target: GlcNAc(b1-3)Gal(b1-4)GlcNAc(b1-2)Man(a1-3)[GlcNAc(b1-3)Gal(b1-4)GlcNAc(b1-2)Man(a1-6)]Man(b1-4)GlcNAc(b1-4)[Fuc(a1-6)]GlcNAc
Procedure, shortened: as §1

[5] = molecular target: GlcNAc(b1-4)GlcNAc(b1-4)GlcNAc
Procedure, shortened: as §1

[6] = molecular target: GlcNAc(b1-4)[GlcNAc(b1-6)]GalNAc
Procedure, shortened: as §1

Kdn(a2-6)Gal(b1-4)GlcNAc = molecular target: Kdn(a2-6)Gal(b1-4)GlcNAc
Procedure, shortened: as §1

[7] = molecular target: Man(a1-2)Man(a1-3)[Man(a1-2)Man(a1-6)]Man
Procedure, shortened: as §1

[8] = molecular target: Neu5Ac(a2-3)Gal(b1-3)GalNAc
Procedure, shortened: as §1

[9] = molecular target: Neu5Ac(a2-3)Gal(b1-3)GalNAc(b1-4)[Neu5Ac(a2-8)Neu5Ac(a2-3)]Gal(b1-4)Glc
Procedure, shortened: as §1

[10] = molecular target: Neu5Ac(a2-3)Gal(b1-3)GlcNAc(b1-3)GalNAc
Procedure, shortened: as §1

[11] = molecular target: Neu5Ac(a2-3)Gal(b1-3)[Fuc(a1-4)]GlcNAc(b1-3)Gal(b1-3)[Fuc(a1-4)]GlcNAc
Procedure, shortened: as §1

[12] = molecular target: Neu5Ac(a2-3)Gal(b1-4)[Fuc(a1-3)]GlcNAc(b1-2)Man
Procedure, shortened: as §1

[13] = molecular target: Neu5Ac(a2-3)Gal6S(b1-4)GlcNAc
Procedure, shortened: as §1

Neu5Ac(a2-6)Gal(b1-4)Glc = molecular target: Neu5Ac(a2-6)Gal(b1-4)Glc
Procedure, shortened: as §1

[14] = molecular target: Neu5Ac(a2-6)Gal(b1-4)GlcNAc(b1-2)Man(a1-3)[Neu5Ac(a2-6)Gal(b1-4)GlcNAc(b1-2)Man(a1-6)]Man(b1-4)GlcNAc(b1-4)GlcNAc
Procedure, shortened: as §1

[15] = molecular target: Neu5Ac(a2-6)Gal(b1-4)GlcNAc(b1-2)[Neu5Ac(a2-6)Gal(b1-4)GlcNAc(b1-4)]Man(a1-3)[GlcNAc(b1-4)][Neu5Ac(a2-6)Gal(b1-4)GlcNAc(b1-4)Man(a1-6)]Man(b1-4)GlcNAc(b1-4)GlcNAc
Procedure, shortened: as §1

[16] = molecular target: Neu5Ac(a2-6)Gal(b1-4)GlcNAc(b1-3)Gal(b1-3)GlcNAc
Procedure, shortened: as §1

[17] = molecular target: Neu5Ac(a2-6)Gal(b1-4)GlcNAc(b1-3)Gal(b1-4)GlcNAc(b1-3)Gal(b1-4)GlcNAc(b1-2)Man(a1-3)[Neu5Ac(a2-6)Gal(b1-4)GlcNAc(b1-3)Gal(b1-4)GlcNAc(b1-3)Gal(b1-4)GlcNAc(b1-2)Man(a1-6)]GalNAc
Procedure, shortened: as §1

[18] = molecular target: Neu5Ac(a2-6)Gal(b1-4)GlcNAc(b1-3)Gal(b1-4)GlcNAc(b1-6)[Gal(b1-3)]GalNAc
Procedure, shortened: as §1

[19] = molecular target: Neu5Ac(a2-8)Neu5Ac(a2-3)Gal(b1-3)GalNAc(b1-4)[Neu5Ac(a2-8)Neu5Ac(a2-3)]Gal(b1-4)Glc
Procedure, shortened: as §1

[20] = molecular target: Neu5Ac(a2-8)Neu5Ac(a2-8)Neu5Ac(a2-8)Neu5Ac(a2-3)[GalNAc(b1-4)]Gal(b1-4)Glc
Procedure, shortened: as §1

[21] = molecular target: Neu5Gc(a2-3)Gal(b1-4)[Fuc(a1-3)]GlcNAc
Procedure, shortened: as §1

[22] = molecular target: Neu5Gc(a2-6)Gal(b1-4)GlcNAc
Procedure, shortened: as §1

B1: Gal 10 (Homo sapiens), Q05315 (protein)
chain: MSLLPVPYTEAASLSTGSTVTIKGRPLVCFLNEPYLQVDFHTEMKEESDIVFHFQVCFGRRVVMNSREYGAWKQQVESKNMPFQDGQEFELSISVLPDKYQVMVNGQSSYTFDHRIKPEAVKMVQVWRDISLTKFNVSYLKR
glycan array binding signal (z-score) (Gal6S(b1-4)Glc6S): -0.014 | glycan array binding signal (z-score) (Gal6S(b1-4)GlcNAc): -0.568 | glycan array binding signal (z-score) (GalNAc(a1-3)Gal): -0.104 | glycan array binding signal (z-score) (GalNAc(a1-3)GalNAc): -0.834 | glycan array binding signal (z-score) (GalNAc(b1-3)GalNAc): -0.693 | glycan array binding signal (z-score) (GalNAc(b1-4)Gal(b1-4)Glc): 2.27 | glycan array binding signal (z-score) (Glc(b1-4)Glc): -0.17 | glycan array binding signal (z-score) [1]: -0.744 | glycan array binding signal (z-score) [2]: 0.459 | glycan array binding signal (z-score) [3]: 3.48 | glycan array binding signal (z-score) [4]: -0.014 | glycan array binding signal (z-score) [5]: -0.449 | glycan array binding signal (z-score) [6]: -0.956 | glycan array binding signal (z-score) (Kdn(a2-6)Gal(b1-4)GlcNAc): 0.098 | glycan array binding signal (z-score) [7]: -0.68 | glycan array binding signal (z-score) [8]: -0.079 | glycan array binding signal (z-score) [9]: 0.255 | glycan array binding signal (z-score) [10]: -0.378 | glycan array binding signal (z-score) [11]: 1.14 | glycan array binding signal (z-score) [12]: 2.57 | glycan array binding signal (z-score) [13]: -0.415 | glycan array binding signal (z-score) (Neu5Ac(a2-6)Gal(b1-4)Glc): -0.381 | glycan array binding signal (z-score) [14]: 0.509 | glycan array binding signal (z-score) [15]: 2.9 | glycan array binding signal (z-score) [16]: -0.312 | glycan array binding signal (z-score) [17]: 3.41 | glycan array binding signal (z-score) [18]: -0.176 | glycan array binding signal (z-score) [19]: -0.741 | glycan array binding signal (z-score) [20]: 0.562 | glycan array binding signal (z-score) [21]: 0.205 | glycan array binding signal (z-score) [22]: -0.495
